# Test results: PubChem BioAssay
# Active and inactive are the calls of the source. Unless noted, how the calls were made is not given here.
# Key:
# [1] = resazurin metabolic signal in HepG2 cells – cell-based, resazurin fluorescence, 24 h, PK04 Diversity Set, profiling panel (AID 1172); conditions: HepG2 viability, higher = more signal; further: test concentration not given here
# [2] = budding yeast growth changes without added modifier – OD600, strain BY4716, 24 h, basal condition, primary screen (AID 1173); conditions: S. cerevisiae BY4716 growth, OD600, 24 h; higher = more signal, called active from +8 up or from −8 down
# [3] = viability profiling in MM1S myeloma cells – cell-based, resazurin fluorescence, basal, 24 h, PK04 Diversity Set, profiling panel (AID 1174); conditions: higher = more signal, called active from +8 up or from −8 down;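 further: MM1S multiple myeloma cell line; test concentration not given here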
# [4] = molecular target: Dihydroorotate dehydrogenase (quinone), mitochondrial (Plasmodium falciparum (isolate 3D7)) (UniProt Q08210); test: inhibition of P. falciparum DHODH – biochemical, C-terminal His tag, absorbance 600 nm, primary screen (AID 1175); conditions: PfDHODH enzyme, DCIP absorbance 600 nm; higher = more signal, called active from +8 up or from −8 down;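 further: recombinant parasite enzyme with a five histidine tag at its C terminus; test concentration not given here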
# [5] = inhibition of PAO1 biofilm formation – strain PAO1, LB-PBS medium, absorbance 600 nm, primary screen (AID 1176); further: test concentration not given here; conditions: P. aeruginosa PAO1 growth/biofilm, A600, 12 h; higher = more signal
# [6] = growth modulation of vineyard yeast isolate – strain RM11-1a, OD600, basal, 24 h, primary screen (AID 1177);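 further: cultures grown under basal conditions with no added stressor; test concentration not given here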; conditions: S. cerevisiae RM11-1a growth, OD600, 24 h; higher = more signal, called active from +8 up or from −8 down
# [7] = growth of efflux-deficient E. coli DRC39 – strain DRC39, OD650, 24 h, E. coli filamentation inducers, primary screen (AID 1178);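 further: growth measured as culture turbidity by optical density at 650 nm; test concentration not given here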; conditions: E. coli DRC39 acrAB, higher = more signal, called active from +8 up or from −8 down
# [8] = growth of efflux-deficient E. coli DRC39 – strain DRC39, OD650, 48 h, E. coli filamentation inducers, primary screen (AID 1179);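 further: screen aims at cell division blockers that make cells filament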; conditions: E. coli DRC39 delta-acrAB growth, higher = more signal, called active from +8 up or from −8 down
# [9] = viability profiling in RPMI8226 myeloma cells – cell-based, resazurin fluorescence, basal, 24 h, PK04 Diversity Set, profiling panel (AID 1180); conditions: higher = more signal;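 further: RPMI8826 multiple myeloma cell line at 5000 cells per well; test concentration not given here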
# [10] = molecular target: E3 ubiquitin-protein ligase XIAP (Homo sapiens) (UniProt P98170); test: small molecules binding XIAP protein – biophysical, small-molecule microarray, fluorescence 635 nm, primary screen (AID 1181); conditions: higher = more signal;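 further: score merges 667 nm emission and signal to noise over triplicate slides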
# Sequence of E3 ubiquitin-protein ligase XIAP (Homo sapiens) (P98170 whole entry, looked up): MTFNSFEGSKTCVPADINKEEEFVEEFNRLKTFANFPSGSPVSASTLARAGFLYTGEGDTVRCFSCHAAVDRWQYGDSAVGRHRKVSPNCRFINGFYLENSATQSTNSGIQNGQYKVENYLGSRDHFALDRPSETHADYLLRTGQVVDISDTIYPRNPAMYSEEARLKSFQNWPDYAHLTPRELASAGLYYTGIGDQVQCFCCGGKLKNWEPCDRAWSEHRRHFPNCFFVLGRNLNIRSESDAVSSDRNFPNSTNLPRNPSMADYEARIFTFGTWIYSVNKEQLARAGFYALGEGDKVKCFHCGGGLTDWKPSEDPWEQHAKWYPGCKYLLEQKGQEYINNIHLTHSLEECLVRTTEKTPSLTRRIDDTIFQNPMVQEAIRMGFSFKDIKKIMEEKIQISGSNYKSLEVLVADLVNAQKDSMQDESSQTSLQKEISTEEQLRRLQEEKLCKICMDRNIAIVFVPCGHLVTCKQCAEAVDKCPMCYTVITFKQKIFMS
# Sequence of Dihydroorotate dehydrogenase (quinone), mitochondrial (Plasmodium falciparum (isolate 3D7)) (Q08210 whole entry, looked up): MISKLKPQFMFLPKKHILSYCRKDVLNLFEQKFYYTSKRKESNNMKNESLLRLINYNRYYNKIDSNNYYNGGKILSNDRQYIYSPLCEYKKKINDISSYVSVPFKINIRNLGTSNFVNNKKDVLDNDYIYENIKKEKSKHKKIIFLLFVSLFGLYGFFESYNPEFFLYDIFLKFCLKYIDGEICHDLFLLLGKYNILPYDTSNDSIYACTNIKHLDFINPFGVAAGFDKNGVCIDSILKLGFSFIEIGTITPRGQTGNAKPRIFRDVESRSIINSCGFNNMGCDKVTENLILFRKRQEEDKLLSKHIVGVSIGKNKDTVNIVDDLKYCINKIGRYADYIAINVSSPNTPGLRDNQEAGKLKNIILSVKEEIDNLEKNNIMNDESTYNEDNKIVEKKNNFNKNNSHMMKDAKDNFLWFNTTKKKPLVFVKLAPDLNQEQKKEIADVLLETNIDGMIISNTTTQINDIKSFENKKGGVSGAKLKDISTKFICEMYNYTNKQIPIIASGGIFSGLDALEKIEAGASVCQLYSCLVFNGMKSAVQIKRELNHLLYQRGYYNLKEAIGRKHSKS
Compound,z-score [1],z-score [2],z-score [3],composite z-score [4],z-score [5],z-score [6],z-score [7],z-score [8],z-score [9],composite z-score [10]
COc1cc(OC)c(C(O)C2C=CC3C(=O)NC(=O)C3N2Nc2ccc(Cl)cc2Cl)cc1Br (stereo not given),-3.99,-14.7 (active),-2.48 (inactive),-0.0023 (inactive),0.338 (inactive),0.695 (inactive),-0.0795 (inactive),-1.06 (inactive),-2.27,0.367
COCCOC(=O)N1C(=O)[C@@]2(c3cc(C#Cc4ccc(OC)cc4)ccc31)[C@H](c1ccc(O)cc1)N1[C@H](c3ccccc3)[C@H](c3ccccc3)OC(=O)[C@H]1[C@@H]2C(=O)NC[C@H](O)c1ccccc1,-0.372,0.895 (inactive),-0.5 (inactive),1.49 (inactive),0.429 (inactive),0.95 (inactive),0.351 (inactive),-0.206 (inactive),-0.573,-0.296
CCCCN1CC=CC23O[C@@H]4C=CCOC(=O)[C@@H]4[C@H]2C(=O)N(CCCCCO)[C@@H]3C1=O (stereo not given in full),0.371,0.0133 (inactive),-0.86 (inactive),-0.165 (inactive),0.91 (inactive),-0.176 (inactive),-0.967 (inactive),-0.982 (inactive),-0.531,0.327
C=CC[C@@]1(C(N)=O)N=C(c2ccc(OCCCO)cc2)O[C@@H]1c1ccccc1CN=[N+]=[N-],0.165,-0.935 (inactive),0.348 (inactive),-0.0357 (inactive),0.426 (inactive),-0.742 (inactive),0.793 (inactive),-0.597 (inactive),0.093,-0.201
COc1ccc([Si](C)(C)[C@H]2[C@H](CC(=O)N3CCC[C@H]3CO)O[C@@]3(C(=O)N(Cc4cccc(N5C(=O)c6cccc7cccc5c67)c4)c4ccccc43)[C@@H]2C)cc1,-1.13,0.547 (inactive),-0.712 (inactive),-1.74 (inactive),0.495 (inactive),1 (inactive),-0.672 (inactive),-0.881 (inactive),-1.28,0.013
CCOC(=O)C=Cc1cc([N+](=O)[O-])ccc1O,-0.495,-4.86 (inactive),-0.912 (inactive),-4.74 (inactive),-0.501 (inactive),0.11 (inactive),-0.238 (inactive),-1.13 (inactive),-0.688,0.193
COc1ccc(C(=O)Nc2ccc(CN3C(=O)[C@@]4(O[C@@H](CCn5cc([C@H](O)c6ccccc6)nn5)[C@H]([Si](C)(C)c5ccc(OC)cc5)[C@H]4C)c4ccccc43)cc2)cc1,-1.44,-0.91 (inactive),-3.18 (inactive),-0.441 (inactive),1.04 (inactive),1.57 (inactive),0.245 (inactive),0.195 (inactive),-3.11,-0.16
C=CCNC(=O)[C@H]1[C@@H]2C(=O)O[C@@H](c3ccccc3)[C@@H](c3ccccc3)N2[C@@H](c2ccc(O)cc2)[C@]12C(=O)N(C(=O)OCCOC)c1ccc(C#CCNC(N)=O)cc12,-0.173,0.516 (inactive),0.244 (inactive),0.132 (inactive),0.911 (inactive),1.14 (inactive),0.204 (inactive),-0.135 (inactive),-0.17,-0.219
COCCOC(=O)N1C(=O)[C@@]2(c3cc(C#CC4=CCCCC4)ccc31)[C@H](c1ccc(O)cc1)N1[C@H](c3ccccc3)[C@H](c3ccccc3)OC(=O)[C@H]1[C@@H]2C(N)=O,-0.74,-0.167 (inactive),-1.85 (inactive),-1.06 (inactive),0.318 (inactive),0.654 (inactive),0.066 (inactive),0.552 (inactive),-2.95,0.0435
COC(=O)[C@@]1(Cc2ccc(F)cc2)[C@H]2c3cc(C(=O)N4CCCC4)n(Cc4cc(C)n(C)n4)c3C[C@H]2CN1C(=O)c1ccccc1,-0.945,0.603 (inactive),-0.642 (inactive),-0.468 (inactive),0.964 (inactive),0.279 (inactive),-0.375 (inactive),-0.459 (inactive),-1.51,0.17
CN1C(=O)C2C=CC(C(O)c3cccs3)N(Nc3ccccc3)C2C1=O (stereo not given),-0.698,0.702 (inactive),-0.861 (inactive),-0.607 (inactive),0.847 (inactive),-0.0337 (inactive),-0.947 (inactive),-0.724 (inactive),-1.15,0.311
CCN(CC)c1ccc(N2CC=CC34O[C@@H]5/C=C\CCC(C)OC(=O)C5[C@H]3C(=O)N(C(CO)C(C)C)[C@@H]4C2=O)cc1 (stereo not given in full),-0.364,0.0948 (inactive),0.509 (inactive),-2.68 (inactive),-0.525 (inactive),-0.185 (inactive),0.496 (inactive),0.767 (inactive),0.259,0.0049
CCCCc1cn(C[C@H](Cc2ccccc2)NC(=O)N[C@H](CO)CCc2oc(C(C)=O)c(C(=O)OC)c2C(=O)OC)nn1,-0.013,-2.38 (inactive),0.465 (inactive),-2.83 (inactive),-0.44 (inactive),-0.728 (inactive),0.916 (inactive),0.646 (inactive),-0.185,0.276
C=CCOC(=O)[C@H]1[C@@H]2C(=O)O[C@@H](c3ccccc3)[C@@H](c3ccccc3)N2[C@@H](c2ccc(OCCOC(=O)[C@@H]3C[C@@H]4C(=O)N[C@@H](CCCCN(C)C)C(=O)N4[C@@H]3c3ccc(O)cc3)cc2)[C@]12C(=O)Nc1ccc(I)cc12,-0.513,-1.17 (inactive),-1.06 (inactive),-1.71 (inactive),1.26 (inactive),1.65 (inactive),-0.619 (inactive),0.767 (inactive),-1.18,-0.0749
COc1cc2c(cc1OC)CN(C(=O)[C@H]1[C@@H]3C(=O)O[C@@H](c4ccccc4)[C@@H](c4ccccc4)N3[C@@H](c3ccc(O)cc3)[C@]13C(=O)Nc1ccc(C#CC4=CCCCC4)cc13)CC2,-0.436,-1.16 (inactive),-0.16 (inactive),-1.05 (inactive),1.08 (inactive),0.449 (inactive),-0.222 (inactive),-0.273 (inactive),0.916,-0.359
COC(=O)c1c(CC[C@@H](CO)NC(=O)N2CCC[C@H]2Cn2cc(-c3ccccn3)nn2)oc(C(C)=O)c1C(=O)OC,0.422,-0.835 (inactive),0.608 (inactive),-0.492 (inactive),-0.252 (inactive),-1.19 (inactive),1.28 (inactive),0.835 (inactive),0.426,-0.0351
O=C1O[C@@H](c2ccccc2)[C@@H](c2ccccc2)N2[C@@H](c3ccccc3OCCO)[C@]3(C(=O)Nc4ccc(C#CC5=CCCCC5)cc43)[C@@H](C(=O)Nc3nc4ccccc4s3)[C@H]12,0.482,1.26 (inactive),-0.785 (inactive),-1.7 (inactive),2.84 (inactive),1.34 (inactive),-0.583 (inactive),-1.05 (inactive),-1.2,-0.234
CC(C)C(CO)N1C(=O)[C@@H]2[C@H]3C(=O)OCC=C[C@H]3OC23C=CCN(C(C)C)C(=O)[C@@H]13 (stereo not given in full),1.18,0.55 (inactive),0.713 (inactive),0.0658 (inactive),-0.565 (inactive),0.73 (inactive),0.074 (inactive),-0.137 (inactive),0.634,-0.0719
N#Cc1ccc(NN2C(C(O)c3c(F)cccc3Cl)C=CC3C(=O)N(c4ccccc4)C(=O)C32)cc1 (stereo not given),-1.31,0.566 (inactive),-0.392 (inactive),1.67 (inactive),1.01 (inactive),-0.0762 (inactive),-0.731 (inactive),-0.445 (inactive),-0.739,0.585
COc1ccc([C@H]2OC[C@@H]3CC4(CC=CC4)C(=O)N32)cc1,-0.876,-0.897 (inactive),0.305 (inactive),-0.177 (inactive),-0.0634 (inactive),0.504 (inactive),-0.632 (inactive),-0.688 (inactive),0.012,-0.0118
C=C(COC)/C(=C/C[C@@H](OC(C)=O)c1ccc(OCCO)cc1)c1cc(C(=O)OC)ccc1OC,0.453,0.166 (inactive),-0.252 (inactive),-0.72 (inactive),0.862 (inactive),0.303 (inactive),0.193 (inactive),0.0514 (inactive),-0.395,-0.353
COc1ccc([Si](C)(C)[C@H]2[C@H](CCO)O[C@@]3(C(=O)N(Cc4ccc(N5C(=O)COc6ccccc65)cc4)c4ccccc43)[C@@H]2C)cc1,-1.97,0.573 (inactive),-4.21 (inactive),-0.349 (inactive),3.06 (inactive),3.3 (inactive),0.404 (inactive),-0.288 (inactive),-5.05,0.144
CCOC(=O)C[C@H]1[C@H](OC(=O)Cc2ccc3c(c2)OCO3)[C@@H](NC(=O)c2ccc3ccccc3c2)c2cc(OCCCO)ccc2N1C(=O)c1ccccc1,0.898,-0.206 (inactive),-1.09 (inactive),-0.777 (inactive),0.69 (inactive),0.738 (inactive),-0.241 (inactive),0.15 (inactive),-0.52,-0.0426
O=C1O[C@H](c2ccccc2)[C@H](c2ccccc2)N2[C@H]1[C@@H](C(=O)NC[C@H](O)c1ccccc1)[C@]1(C(=O)Nc3ccccc31)[C@H]2c1ccc(OCCO)cc1,0.293,1.3 (inactive),-2.05 (inactive),0.0379 (inactive),4.04 (inactive),3.05 (inactive),0.0797 (inactive),0.0403 (inactive),-3.16,-0.0272
CN1C(=O)C2C=CC(C(O)c3ccc(I)cc3)N(N3CCCCC3)C2C1=O (stereo not given),-1.17,-3.86 (inactive),-2.13 (inactive),0.0552 (inactive),0.338 (inactive),-0.0818 (inactive),-0.709 (inactive),-1.11 (inactive),-1.26,0.33
